The source made the active and inactive calls. Calls follow the shape of the full dose curve.
Assay: qHTS assay to identify small molecule agonists of the sonic hedgehog signaling (Shh) pathway (AID 1259368);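 also: NIH/3T3-derived 3T3Gli1-Luc cells carrying a stable Gli1-driven firefly luciferase reporter; nearly all actives have a fitted effect of over 15% in size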
Conditions: NIH/3T3 Gli1-Luc reporter, luciferase, 24 h; series mostly up to 92.4 µM; activity change: at the top concentration
Excerpt: National Center for Advancing Translational Sciences [NCATS]
NIH Chemical Genomics Center [NCGC]
U.S. Environmental Protection Agency [EPA]
National Institutes of Environmental Health Sciences [NIEHS]
National Toxicology Program [NTP]
The sonic hedgehog (Shh) pathway is essential for normal embryonic development. Dysregulation of the Shh pathway can cause severe developmental defects in organs. Therefore chemicals that interfere with the pathway are potential developmental toxicants. A cell line designated 3T3Gli1-Luc (DMB/OARSA/CFSAN/FDA, Laurel, MD), a NIH/3T3 derived clone containing stably integrated Gli1-Luc reporter is used to detect chemical interference of the Shh pathway, by changes in the expression of the firefly Luc gene under the control of the Gli1 transcriptional response element. This cell line was used to screen Tox21 libraries for identifying and prioritizing the potential developmental toxicants that interfere Shh pathway.
3T3 Gli1-Luc cells were dispensed at 2,000 per well in 5uL of culture medium into white solid bottom 1536-well plates (Greiner Bio-One, Monroe, NC) using a Multidrop Combi (Thermo Scientific, Waltham, MA) dispenser. The assay plates were incubated at 37 C and 5% CO2 for 4hr, and then 23nL of compounds dissolved in DMSO and positive control were transferred using a Pintool station (Wako, San Diego, CA). The assay plates were incubated at 37C and 5% CO2 for 24hr. For luciferase read, 4uL of Amplite Luciferase reporter gene assay reagent (AAT Bioquest, Inc. Sunnyvale, CA) was added to each well of the assay plates using Flying Reagent Dispenser (FRD, Aurora Discovery, San Diego, CA) and incubated at room temperature for 30min. The luminescence signal was measured using a ViewLux plate reader (Perkin Elmer, Shelton, CT).
% is scaled to controls: 0 for no effect and ±100 for the full control effect.

SMILES	activity change	Potency
CC(C)(CCl)c1ccccc1	-0.177% (inactive)	
CC1CC(O)CC(C)(C)C1 (stereo not given)	-1.05% (inactive)	
COc1cc2c(N3CCN(C(=O)Nc4ccc(OC(C)C)cc4)CC3)ncnc2cc1OCCCN1CCCCC1	-3.53% [at 42.5 µM, stronger effect = higher value] (inactive)	
Cc1nc2ccccc2s1	-0.332% (inactive)	
Cc1cc(O)c(C(C)C)cc1Cl		inactive
CC(=O)[C@H]1CC[C@H]2[C@@H]3C[C@H](C)C4=CC(=O)CC[C@]4(C)[C@H]3[C@@H](O)C[C@]12C	0.244% [at 42.5 µM, stronger effect = higher value] (inactive)	
CN1CCCN=C1/C=C/c1cccs1	0.0035% [at 42.5 µM, stronger effect = higher value] (inactive)	
CC(=O)[C@H]1CC[C@H]2[C@@H]3C=CC4=CC(=O)CC[C@@]4(C)[C@@H]3CC[C@]12C	1.26% [at 42.5 µM, stronger effect = higher value] (inactive)	
Nc1nccs1	-3.32% (inactive)	
Cc1oc(C)c(C(=O)Nc2ccccc2)c1C	-0.0537% (inactive)	
N#C/C(=C1/SC[C@@H](c2ccc(Cl)cc2Cl)S1)n1ccnc1	1.55% [at 42.5 µM, stronger effect = higher value] (inactive)	
C[N+](C)(C)CCOC(N)=O	0.249% [at 42.5 µM, stronger effect = higher value] (inactive)	
COCCOC(=O)C1=C(C)NC(C)=C(C(=O)OC/C=C/c2ccccc2)C1c1cccc([N+](=O)[O-])c1 (stereo not given)	-2.49% [at 42.5 µM, stronger effect = higher value] (inactive)	
CC(CCO)CCc1ccccc1 (stereo not given)	-0.0639% (inactive)	
Nc1ccc(C(=O)OCCCOC(=O)c2ccc(N)cc2)cc1	0.535% (inactive)	
CC(C)CCCCCCOC(=O)CCCCC(=O)OCCCCCCC(C)C	-0.791% (inactive)	
CC(COc1ccc(C(C)(C)C)cc1)OS(=O)OCCCl (stereo not given)	-20.9% (inactive)	
CNC(=O)N(c1ccccc1)c1ccccc1	-0.0825% (inactive)	
Cc1nc2ccccn2c(=O)c1CCN1CCC(C(=O)c2ccc(F)cc2)CC1	0.798% [at 42.5 µM, stronger effect = higher value] (inactive)	
CCCCN(CCCC)CCCOC(=O)c1ccc(N)cc1	-0.209% [at 42.5 µM, stronger effect = higher value] (inactive)	

SMILES	activity change	Potency
CCCCCC=CCC=CCCCCCCCC(=O)OCC	0.334% [at 42.5 µM, stronger effect = higher value] (inactive)	
Cc1cc(S(=O)(=O)O)ccc1N=Nc1c(O)ccc2ccccc12	-2.05% (inactive)	
C[C@]12CCC(=O)C=C1C=C[C@@H]1[C@@H]2CC[C@@]2(C)[C@H]1CC[C@@]21CCC(=O)O1	0.831% [at 42.5 µM, stronger effect = higher value] (inactive)	
CCCOc1ccc(S(=O)(=O)N2CCN(CC)CC2)cc1-c1nc2c(CC)n(Cc3ccccn3)nc2c(=O)[nH]1	-0.694% (inactive)	
O=C(/C=C/c1ccccc1)OCCCc1ccccc1	4.64% (inactive)	
N#C/C(=C1\SCC(c2ccccc2Cl)S1)n1ccnc1 (stereo not given)	-0.0076% [at 42.5 µM, stronger effect = higher value] (inactive)	
Nc1c(I)cc(I)c(C(=O)N(CCC(=O)O)c2ccccc2)c1I	-0.0507% [at 42.5 µM, stronger effect = higher value] (inactive)	
CC(C)C(OC(=O)c1ccccc1)C(C)(C)COC(=O)c1ccccc1 (stereo not given)	3.56% (inactive)	
Cc1cc(OI)c(C(C)C)cc1-c1cc(C(C)C)c(OI)cc1C	-0.758% [at 42.5 µM, stronger effect = higher value] (inactive)	
CNCCCC1c2ccccc2C=Cc2ccccc21	-6.34% [at 42.5 µM, stronger effect = higher value] (inactive)	
CNC(=S)NC	-3.1% (inactive)	
O=C(N[C@@H](c1ccccc1)[C@@H]1CCCCN1)c1cccc(C(F)(F)F)c1Cl	-13.5% (inactive)	
CCOC(=N)CC(=O)OCC	-2.01% (inactive)	
CN1Cc2cc(C(=O)N3CCC(C4CCNCC4)CC3)ccc2N[C@@H](CC(=O)O)C1=O	-0.464% [at 42.5 µM, stronger effect = higher value] (inactive)	
CC(N)CN (stereo not given)	0.0822% (inactive)	
CC1=CC(=O)CC(C)(C)C1(O)/C=C/C(C)=C\C(=O)O (stereo not given)	0.0309% (inactive)	
CC(C)OCC1CO1 (stereo not given)	-6.87% (inactive)	
COC(=O)Nc1nc2ccc(C(=O)c3cccs3)cc2[nH]1	1.9% [at 42.5 µM, stronger effect = higher value] (inactive)	
CC(Cl)C(Cl)Cl (stereo not given)	-4.32% (inactive)	
C=CCOC(=O)/C=C\C(=O)OCC=C	1.86% (inactive)	
